# Assay results as given in PubChem BioAssay AID2012 (Sanford-Burnham Center for Chemical Genomics, 2009).
# Screen size: about 290,000 compounds; about 2,700 (0.93%) were called active. The rule behind the calls is not given here. The sample as a whole holds a higher share of actives than the screen did.
# Target: Eukaryotic translation initiation factor 4H (Homo sapiens) (UniProt Q15056)
# Assay: eIF4H binding inhibition – biochemical, uHTS, fluorescence polarization, translation initiation inhibitor project, primary screen (AID 2012);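 note: calls also rest on retests at 20 µM and on dose response follow-up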
# Details: eIF4H fluorescence polarization binding assay, stronger effect = higher value
Structure (SMILES),inhibition (at 35 µM),"inhibition (confirmation average, at 20 µM) [%]"
CCOC(=O)N1CCN(C(=O)COc2ccc(Br)cc2)CC1,5.2% (inactive),–
CN1CCc2c(sc3c2c(NCc2ccco2)nc2nnnn23)C1,68% (active),–
O=C(c1ccc(CS(=O)(=O)c2ccccc2)o1)N1CCN(c2ccccc2)CC1,93.4% (active),73.1
CC(=O)NS(=O)(=O)c1ccccc1,-6.2% (inactive),–
Cc1cccc(NS(=O)(=O)c2ccc(-c3cnc(C4CC4)o3)cc2)c1,-2.4% (inactive),–
Cc1ccc(NC(=O)Nc2cccnc2)cc1,2.1% (inactive),–
Nc1nc(-c2ccccc2)cc(-c2ccccc2)n1,0.4% (inactive),–
Cc1ccc(C(C[N+](=O)[O-])c2c(C)cc3ccccn23)cc1 (stereo not drawn),54.1% (active),84.9
Cc1ccccc1C(=O)NC(=S)NC1CC1,-17.7% (inactive),–
COc1ccc(-c2nn(-c3ccccc3)cc2/C=C2/SC(=S)N(CCCC(=O)O)C2=O)c(C)c1,15.2% (inactive),–
Cc1ccc(NC(=O)C2CCN(S(=O)(=O)c3ccc4c(c3)NC(=O)CO4)CC2)cc1C,-7.3% (inactive),–
CSc1nnc(SCc2nc3sc(C(=O)O)c(C)c3c(=O)[nH]2)s1,86.3% (active),–
Cc1ccc(C)n1C(Cc1ccccc1)C(=O)O (stereo not drawn),83% (active),–
O=C(Nc1ncc2c(n1)-c1ccccc1OC2)c1ccc(Cl)cc1,-10.3% (inactive),–
CNC(=S)N1CCC(NC(=O)C(Cc2ccc(F)cc2)NC(C)=O)CC1 (stereo not drawn),63.8% (active),–
Cc1cccc(NC(=O)/C=C/c2ccc3c(c2)OCO3)n1,-2.1% (inactive),–
CCC(Cc1ccccc1)NS(=O)(=O)c1ccc2c(c1)NC(=O)CS2 (stereo not drawn),-2.9% (inactive),–
O=C(COc1ccc(/C=N/NC(=O)c2ccc(O)cc2)cc1)Nc1ccc([N+](=O)[O-])cc1,-1.7% (active),85.6
O=S(=O)(c1ccc(Br)cc1)N1CCC(c2nc3ccccc3[nH]2)CC1,-8.2% (inactive),–
Cc1ccc(NS(=O)(=O)c2ccc(F)cc2)nc1,-7.9% (inactive),–
O=C(Nc1ccccc1)/C(=C\c1ccco1)NC(=O)c1ccco1,26.2% (inactive),–

Structure (SMILES),inhibition (at 35 µM),"inhibition (confirmation average, at 20 µM) [%]"
O=[N+]([O-])c1ccccc1/C=N/n1c(COc2ccccc2)n[nH]c1=S,-1.1% (inactive),–
O=C(COc1ccc(Cl)cc1)Nc1ccccc1CO,-15.9% (inactive),–
O=C(COc1ccc([N+](=O)[O-])cc1)Nc1ccc(N2CCCC2)cc1,13.8% (inactive),–
Cc1ccc(-n2ncc3c2CC(C)(C)CC3NC(=O)Cc2c(C)noc2C)cc1 (stereo not drawn),5.3% (inactive),–
COC(=O)c1ccccc1NC(=O)CSc1n[nH]c(-c2ccncc2)n1,3.3% (inactive),–
Cc1cccc(NC(=O)c2sc3nc(N4CCOCC4)c4c(c3c2N)CCCC4)c1,-4.2% (inactive),–
COc1ccccc1NC(=S)N1CCN(c2ccc(F)cc2)CC1,-0.9% (inactive),–
COc1ccc(NS(=O)(=O)c2cc(NC(=O)/C=C/c3cc(OC)c(OC)c(OC)c3)ccc2N2CCCCC2)cc1,-7.6% (inactive),–
Nc1ccc(S(=O)(=O)NC(=O)c2ccccc2)cc1,-6.9% (active),95.5
COc1ccc(CCn2c(-c3ccco3)nc3nc4ccccc4nc32)cc1OC,3.6% (inactive),–
C=CCNc1nnc(SCC(=O)N2CCCCC2)c2ccccc12,85.7% (active),54.5
Cc1cc(=O)oc(C)c1C(=O)Nc1cnc2ccccc2c1,78.6% (active),–
O=c1[nH]c(/C=C\c2cccc(C(F)(F)F)c2)nc(O)c1[N+](=O)[O-],3.5% (inactive),–
Cc1cccc(OCC(=O)NCCCNC(=O)c2ccccn2)c1,-28.2% (inactive),–
CC(=O)N1c2ccc(S(=O)(=O)N(C)CC(=O)N(C)Cc3ccccc3)cc2CC1C (stereo not drawn),2.8% (inactive),–
O=C(O)C1CCCCC1C(=O)N1CCN(S(=O)(=O)c2ccc(F)cc2)CC1 (stereo not drawn),-6.9% (inactive),–
COc1ccc(N2C(=O)C3CCCN3C2c2cccc(OC)c2)cc1 (stereo not drawn),-6.3% (inactive),–
N[C@@H](Cc1ccccc1)C(=O)N1CCC(C(=O)NCC(=O)Nc2ccc(F)cc2)CC1,20% (inactive),–
CCN(CC)c1ccc(/C=N/Nc2nc(C)cc(C)n2)c(O)c1,83.3% (active),87.6
CCc1nnc(NC(=O)c2nc3nccc(C)n3n2)s1,-4% (inactive),–
CCCCc1nc2cc(C(=O)N3CCCCC3CCO)ccc2o1 (stereo not drawn),-1.1% (inactive),–

Structure (SMILES),inhibition (at 35 µM),"inhibition (confirmation average, at 20 µM) [%]"
CCOC(=O)CSc1nc(N2CCOCC2)c2c(c1C#N)CC(C(C)C)OC2 (stereo not drawn),-6.3% (inactive),–
CSCCC(NS(=O)(=O)c1ccccc1F)C(=O)N1CC=C(c2ccccc2)CC1 (stereo not drawn),0% (inactive),–
CCOC(=O)c1sc2nc(CSc3ccccc3)[nH]c(=O)c2c1C,2.6% (inactive),–
Cc1cccnc1CC(C)NC(=O)c1cc(COc2cncc(Cl)c2)on1 (stereo not drawn),-1% (inactive),–
COc1ccc(CNS(=O)(=O)c2ccc(-c3cnc(C4CC4)o3)cc2)cc1,-9.2% (inactive),–
COC(=O)[C@H](Cc1ccccc1)NC(=O)Nc1ccc(OC)cc1,2.4% (inactive),–
Fc1cc(F)c2nc(Nc3nc4c(F)cccc4s3)sc2c1,11.5% (inactive),–
Cc1cc(CN(C)C(=O)c2cc(COc3ccc(C)c(C)c3)on2)n[nH]1,-4.1% (inactive),–
Cc1ccc(C(C)C)cc1OCC(=O)Nc1ccccc1N1CCCC1,-15.8% (inactive),–
C=CCNc1nnc(C)c2ccccc12,-4.9% (inactive),–
O=C(NCc1ccccn1)c1ccc2nc(-c3ccco3)c(-c3ccco3)nc2c1,97% (active),–
CC(Cc1ccccc1)C(=O)N(C)Cc1ccccc1 (stereo not drawn),-2.7% (inactive),–
O=C(Nc1ccccc1)C1CCN(C(=O)c2ccc(Br)cc2)CC1,-11% (inactive),–
Cc1ccc(CN2CCNC(=O)C2CC(=O)NCc2csc(C(C)C)n2)cc1 (stereo not drawn),-5.6% (inactive),–
CCC(Oc1ccccc1C)C(=O)Nc1ccc(S(=O)(=O)Nc2cc(C)on2)cc1 (stereo not drawn),-3.3% (inactive),–
CN1C(=O)/C(=C/c2ccco2)SC1=Nc1cccc(C(=O)O)c1,99% (active),106
COc1ccc(Cc2nnc(NC(=O)c3ccc(OC)cc3OC)s2)cc1,4.9% (inactive),–
CC(=O)Oc1ccc(-c2cccc(C(=O)N3CCCCC3)c2)cc1,5.5% (inactive),–
Oc1ccc(-c2cccc(-c3ccc(O)cc3)c2)cc1,2% (inactive),–
